Only some compounds are listed: those with a hit (about 2.9% of all), similar ones and a draw of the others.
PLC-beta3 inh: blocks human PLC-beta3 enzyme activity; 370,000 compounds, 0.18% hits; Q01970; inhibition, % at 12.2 µM; Purified PLC-beta3, fluorogenic substrate, fluorescence; in the data active means inhibition above about 11%;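 further: 0% = median of compound wells on plate and 100% = full blocker control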
PLCg1 inh: inhibitors of human phospholipase C gamma1; 370,000 compounds, 0.84% hits; AID 720700; inhibition, % at 12.2 µM; purified PLC-gamma1, fluorogenic substrate, fluorescence; in the data active means inhibition above about 9.5%
Target sequence (P19174 whole entry, looked up): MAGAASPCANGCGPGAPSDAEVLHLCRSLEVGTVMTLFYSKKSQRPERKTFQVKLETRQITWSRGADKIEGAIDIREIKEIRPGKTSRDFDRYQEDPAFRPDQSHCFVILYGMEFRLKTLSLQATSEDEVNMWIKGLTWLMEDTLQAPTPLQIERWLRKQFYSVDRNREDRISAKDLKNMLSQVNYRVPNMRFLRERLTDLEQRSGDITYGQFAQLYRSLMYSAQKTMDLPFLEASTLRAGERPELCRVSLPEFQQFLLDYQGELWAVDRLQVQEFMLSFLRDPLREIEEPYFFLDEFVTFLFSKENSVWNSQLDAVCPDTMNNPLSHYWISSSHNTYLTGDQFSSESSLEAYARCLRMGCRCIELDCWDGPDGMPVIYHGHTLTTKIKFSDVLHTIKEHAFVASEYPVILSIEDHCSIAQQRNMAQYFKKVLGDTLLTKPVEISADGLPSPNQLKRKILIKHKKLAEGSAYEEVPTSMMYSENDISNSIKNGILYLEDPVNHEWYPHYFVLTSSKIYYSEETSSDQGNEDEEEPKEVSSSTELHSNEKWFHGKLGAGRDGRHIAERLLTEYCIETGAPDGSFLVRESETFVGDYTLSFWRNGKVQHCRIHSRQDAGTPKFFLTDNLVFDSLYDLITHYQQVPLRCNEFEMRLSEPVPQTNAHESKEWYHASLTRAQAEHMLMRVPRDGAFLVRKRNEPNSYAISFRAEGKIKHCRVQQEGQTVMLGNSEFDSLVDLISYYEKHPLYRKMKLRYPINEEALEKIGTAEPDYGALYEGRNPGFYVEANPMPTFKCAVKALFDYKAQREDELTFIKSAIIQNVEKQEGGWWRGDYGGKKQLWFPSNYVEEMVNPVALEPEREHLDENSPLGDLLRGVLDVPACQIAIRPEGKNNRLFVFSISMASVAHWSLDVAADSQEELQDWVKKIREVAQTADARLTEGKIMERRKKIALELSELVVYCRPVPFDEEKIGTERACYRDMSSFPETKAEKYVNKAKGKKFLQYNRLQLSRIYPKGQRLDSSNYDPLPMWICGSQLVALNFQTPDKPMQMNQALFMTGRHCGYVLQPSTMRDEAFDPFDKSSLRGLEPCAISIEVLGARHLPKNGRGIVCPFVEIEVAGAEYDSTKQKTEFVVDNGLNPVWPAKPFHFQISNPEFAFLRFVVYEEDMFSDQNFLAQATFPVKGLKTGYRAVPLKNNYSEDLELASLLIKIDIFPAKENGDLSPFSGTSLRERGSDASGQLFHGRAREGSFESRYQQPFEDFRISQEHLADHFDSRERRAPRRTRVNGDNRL
ADAM10 inh: inhibitors of human ADAM10; O14672; recombinant ADAM10, EDANS/DABCYL FRET peptide cleavage, 3 h; inhibition, % at 7 µM; 370,000 compounds, 0.62% hits; AID 720582;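 active means inhibition above a per-campaign cutoff equal to the mean of compounds falling between control-based bounds plus 3 SD, cut at about 20% in these data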;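 further: 0% = DMSO wells while the 100% control is not disclosed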
proKLK7 act: activators of human kallikrein-7 zymogen; P49862; purified proKLK7, EDANS-DABCYL substrate fluorescence; 100% is mature enzyme control, 0% vehicle; activation, % at 7 µM; 370,000 compounds, 0.9% hits; AID 652039;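 active means activation above the mean of all tested compounds plus 3 SD, computed per campaign excluding outliers beyond control limits, cut at about 13% in these data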
ADAM17 inh: inhibitors of human ADAM17 | AID 720648 | inhibition, % at 6.95 µM | 370,000 compounds, 0.83% hits | recombinant ADAM17, EDANS/DABCYL FRET peptide cleavage;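 active means inhibition above the mean of compounds lying between control limits plus 3 SD, set per campaign, cut at about 8.5% in these data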;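 further: 0% = DMSO-only wells as the low control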
KLK7 act conf: confirmation of human kallikrein-7 zymogen activators | activation, % at 7 µM | 3,200 compounds, 68% hits | purified proKLK7, EDANS-DABCYL substrate fluorescence; scaled: vehicle 0, mature enzyme 100 | shares compounds with proKLK7 act;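 active means activation, as change over the incubation, above the mean of all tested compounds plus 3 SD, cut at about 13% in these data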
EDANS-DABCYL int: counter-screen for kallikrein-7 activators: EDANS-DABCYL optical interference; shares compounds with proKLK7 act; EDANS-DABCYL substrate fluorescence interference, no enzyme, 4 h; solvent 0%, active enzyme control 100%; activation, % at 7 µM; 3,200 compounds, 80% hits;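 active means activation above the all-compound mean plus 3 SD, ignoring values outside control-based bounds, cut at about 4.8% in these data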;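 further: value is the 4 h activation minus the activation read at time zero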
K7 EDANS ctr: EDANS fluorescence interference in dose response, no enzyme | shares compounds with proKLK7 act | EDANS-DABCYL peptide fluorescence interference | EC50, µM | 250 compounds, 20% hits;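 active means compounds that raise the fluorescence signal in this interference counterscreen, with EC50 at or below 10 µM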;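 further: intact quenched peptide substrate alone read at 355 nm excitation and 520 nm emission; signal is fluorescence gain from T0 to T4 after four hours at room temperature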
Numbers without * were called inactive; i = inactive; nt = no result shown.

SMILES | PLC-beta3 inh | PLCg1 inh | ADAM10 inh | proKLK7 act | ADAM17 inh | KLK7 act conf | EDANS-DABCYL int | others
Cc1ccc(-n2c(SCC(=O)Nc3ccccc3-c3ccccc3)nnc2-c2ccccn2)cc1 | 2 | -1 | -1 | 0 | 3 | nt | nt
CCOC(=O)C1=CCN(S(=O)(=O)c2ccc(C)cc2)C1c1cccc2ccccc12 (stereo not given) | 2 | 4 | 5 | -1 | 7 | nt | nt
CNC(=S)NNC(=O)c1cccn(Cc2cccc(Cl)c2)c1=O | -20 | -15 | -150 | 15* | -24 | 30* | 34*
CCCCc1cc(=O)oc2c(CN(C)C)c(O)ccc12 | i | i | i | 55* | i | 63* | 66*
O=[N+]([O-])c1ccccc1N=NNc1ccccc1 | 1 | 5 | -10 | 0 | -4 | nt | nt
COc1ccc(-c2cc(=O)c3ccc(O)cc3o2)cc1OC | i | i | i | 121* | i | 42* | 46*
Nc1ccc2cc3[nH]c4cc(N)ccc4c3nc2c1 | i | i | i | 86* | -317 | 75* | 75*
CCOC(=O)c1cc(-c2ccccc2)nn1CC1CC(c2cccc([N+](=O)[O-])c2)=NO1 (stereo not given) | 9 | -3 | 7 | 0 | 0 | nt | nt
CCOC(=O)[C@]12CCCCC/C=C\1N(Cc1ccc(OC)cc1)C(=O)[C@H]2CC(=O)NCCC(C)C | 2 | 1 | 7 | 0 | 3 | nt | nt
CCOC(=O)c1c(SCC(=O)Nc2nccs2)nc(C)c(C)c1C | -339 | -333 | -49 | 79* | -22 | 61* | 58*
CCOC(=O)c1cc2c(=O)n3cccc(C)c3nc2n(CC(C)C)c1=NC(=O)c1ccco1 | i | i | i | 74* | i | 6 | 5.7*
COc1ccc(C(=O)OCCN2CCN(C3CN(Cc4cn(Cc5cccc(C)c5)nn4)S(=O)(=O)C3)CC2)cc1OC (stereo not given) | 2 | -3 | -3 | 0 | -4 | nt | nt
N#C/C(=N\Nc1ccccc1Cl)C(=O)c1ccccc1 | -3 | -1 | -9 | 0 | -4 | nt | nt
N#Cc1c(N)[nH]c(=S)c(C#N)c1-c1ccccc1 | -24 | -12 | -56 | -1 | -12 | nt | nt
O=C(COc1ccc(F)cc1)N(Cc1ccc(Cl)cc1)C1CCS(=O)(=O)C1 (stereo not given) | -3 | 0 | -3 | 0 | -1 | nt | nt
COc1cc2ccccc2nn1 | -377 | -353 | -127 | 23* | -54 | 33* | 39*
CCN(CC)CCCNC(=O)C1CCN(C(=O)c2oc3cc4sc(N(C)C)nc4cc3c2C)CC1 | i | -319 | -149 | 13* | -52 | 12 | 9.0*
COc1ccc(-c2nc(C#N)c(NCCCN3CCOCC3)o2)cc1 | -263 | -203 | i | 0 | -191 | nt | nt
c1ccn(-c2ccc(N3CCOCC3)cc2)c1 | -1 | 0 | -8 | 0 | -2 | nt | nt
CC(=O)Nc1ccc(S(=O)(=O)N(CCCN2CCOCC2)Cc2cccs2)cc1 | 2 | 0 | -4 | 0 | 1 | nt | nt
CC[C@]12c3[nH]c4cc(-c5ccco5)ccc4c3CCN1C(=O)[C@@H](CC(=O)NCc1ccco1)C[C@@H]2C(=O)N1CCN(C(=O)C2CC2)CC1 | i | i | i | 100* | -290 | 67* | 93*
CCOC(=O)C(=NC(C)CC)NNc1ccc(Br)cc1 (stereo not given) | -28 | -27 | -11 | 16* | -4 | 24* | 26*
COCCNS(=O)(=O)c1ccc2c3c(cccc13)C(=O)N2C | i | i | i | 28* | -189 | 78* | 88*
c1ccc(-c2c[nH]c3cccc(-c4cc5ccccc5o4)c23)cc1 | -405 | -295 | i | -39 | -214 | nt | nt
CCOc1ccc(C(=O)n2cnnc2N)cc1 | -5 | 1 | -2 | 0 | -6 | nt | nt
SMILES | PLC-beta3 inh | PLCg1 inh | ADAM10 inh | proKLK7 act | ADAM17 inh | KLK7 act conf | EDANS-DABCYL int | others
Cc1ccc(C#N)c(SCC(=O)Nc2nccs2)n1 | i | i | -183 | 130* | -60 | 209* | 182*
O=C(Nc1nccs1)c1cc(-c2ccco2)nc2ccccc12 | -282 | -248 | -199 | 15* | -56 | 1 | -2
CCOCCCn1c(=N)c(C(=O)NCCN2CCOCC2)cc2c(=O)n3cccc(C)c3nc21 | -340 | -257 | i | 45* | -434 | 14* | 3 | K7 EDANS ctr=>70
CS(=O)(=O)Nc1ccc(-c2cnc3cccnn23)cc1 | i | i | -325 | 76* | -106 | 14* | 11* | K7 EDANS ctr=i
COc1ccc(-c2c(NC(=O)C(C)C)n(C)c3ccccc3c2=O)cc1 | -364 | -251 | -438 | 16* | -143 | 18* | 20*
N=c1oc2ccc3ccccc3c2cc1-c1nnc2n1CCCCC2 | i | i | i | 63* | i | 72* | 72*
Cc1cccc(OCCC(=O)Nc2ccc(C)c(S(=O)(=O)N3CCOCC3)c2)c1 | -8 | 5 | 4 | 0 | 0 | nt | nt
CN(CCO)c1cccc2c1S(=O)(=O)N(Cc1cn(Cc3ccccc3C(F)(F)F)nn1)Cc1ccccc1O2 | -11 | 0 | -11 | 0 | -3 | nt | nt
CCOC(=O)c1cc2c(=O)n3ccccc3nc2n(CC(C)C)c1=NC(=O)c1ccco1 | -339 | -284 | i | 30* | -433 | 24* | 26*
O=C(NC1CCCCC1)c1ccc2ccccc2c1 | -4 | -1 | -4 | 0 | 0 | nt | nt
O=C(NC1CC1)c1cc2c(s1)-c1ccccc1OC2 | i | i | i | 47* | i | 75* | 87*
O=C(COC(=O)c1cc(Br)ccc1O)NNC(=O)c1ccc(Cl)cc1 | -4 | -62 | -3 | 17* | -7 | 20* | 19*
CN(C)CCNc1nc(-c2ccccc2CO)c2sccc2n1 | -47 | -36 | -321 | 7 | -66 | nt | nt
CCOC(=O)N1Cc2cc3ccccc3nc2C1 | 4 | 5 | 6 | 0 | 1 | nt | nt
Cc1cc(C)c2c(n1)nn1c(C)c(CCC(=O)NCc3ccco3)c(C)nc21 | i | -474 | i | 15* | -190 | -23 | -26
CCOC(=O)c1cc2c(=O)n3ccccc3nc2n(CCOC)c1=NC(=O)c1ccncc1 | i | i | i | 24* | i | 8 | 13*
CSc1ncccc1C(=O)OCC(=O)c1ccc(S(=O)(=O)N2CCCCC2)cc1 | 5 | 0 | 14 | 0 | 3 | nt | nt

High-throughput results (PubChem)
